PubChem BioAssay (EPA / NIEHS)
Where “and” joins values, the source holds several entries; their conditions need not be identical. Equal values may be shown once. Records with an inconclusive call do not appear. Some compounds were tested as several samples or in several runs, with calls that do not always agree. Calls of active or inactive are those of the source. How the source made its calls: active means hit-call score of the fitted dose curve at least 0.9, where 1 is the maximum; inconclusive means response in the unintended direction; inactive means score below 0.9.

system: not listed separately; experiment: TOX21_p53_BLA_p5_viability: Viability Assessment in the Tox21 HCT-116 p53 Agonism Beta-lactamase Assay, Phase 5 (AID 2283600)
In short: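 Decreased CellTiter-Glo luminescence denotes lost viability. Exposure: 16 h at 37C, 5% CO2, with compounds from DMSO stocks diluted 217-fold in wells of 4000 cells.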

| Compound | AC50 | outcome |
| --- | --- | --- |
| Oc1cc2ccccc2c2ccccc12 | 13.3 µM (active) | – |
| CCCCCCCC(=O)O | – | inactive |
| COC(=O)CCCCC(=O)OC | – | inactive |
| Nc1cccc2c(N)cccc12 | – | inactive |
| CCCOC(=O)c1ccc(O)cc1 | – | inactive |
| CC(C)(C)c1cc(C(C)(C)C)c(O)c(C(C)(C)C)c1 | – | inactive |
| OCCC(F)(F)C(F)(F)C(F)(F)C(F)(F)C(F)(F)C(F)(F)C(F)(F)C(F)(F)F | – | inactive |
| CCCCC(CC)COC(=O)CCCCC(=O)OCC(CC)CCCC (configuration not stated) | – | inactive |
| Cc1cc(CCN2CCN(c3nsc4ccccc34)CC2)cc2c1NC(=O)CC2(C)C | – | inactive |

target: Cellular tumor antigen p53 (Homo sapiens) (UniProt P04637); experiment: TOX21_p53_BLA_p4_ratio: Tox21 HCT-116 p53 Agonism Beta-lactamase Assay, Ratio, Phase 4 (AID 2283601)
Sequence (P04637 whole entry, looked up): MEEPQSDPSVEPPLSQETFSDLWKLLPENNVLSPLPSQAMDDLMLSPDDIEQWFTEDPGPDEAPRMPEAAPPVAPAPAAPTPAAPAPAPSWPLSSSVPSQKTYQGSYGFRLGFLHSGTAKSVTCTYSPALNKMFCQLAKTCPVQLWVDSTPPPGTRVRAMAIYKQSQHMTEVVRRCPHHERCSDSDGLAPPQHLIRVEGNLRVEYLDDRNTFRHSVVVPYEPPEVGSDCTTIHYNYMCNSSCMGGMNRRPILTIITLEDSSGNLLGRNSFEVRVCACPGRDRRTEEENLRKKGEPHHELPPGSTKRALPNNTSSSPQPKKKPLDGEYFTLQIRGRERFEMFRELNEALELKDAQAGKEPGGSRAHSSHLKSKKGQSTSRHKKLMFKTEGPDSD
In short: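 HCT-116 p53 beta-lactamase reporter cells (4000/well) preincubated 5 h, then compound (217-fold dilution of DMSO stock) for 16 h at 37C. CCF4-AM substrate added 2 h at room temperature; 460/530 nm emission ratio fitted upward versus DMSO.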

| Compound | outcome | AC50 |
| --- | --- | --- |
| CN1CCN(c2ccccc2/C=C2\SCCN(c3ccc(Cl)c(Cl)c3)C2=O)CC1 | inactive | – |
| Oc1cccc(O)c1 | inactive | – |
| Oc1cc2ccccc2c2ccccc12 | – | 20.4 µM (active) |
| CC#C[C@]1(O)CC[C@H]2[C@@H]3CCC4=CC(=O)CCC4=C3[C@@H](c3ccc(N(C)C)cc3)C[C@@]21C | – | 65.8 µM (active) and 20.7 µM (active) |
| CCCCCCCC(=O)O | inactive | – |
| NC(=O)N1C(=O)C(C(=O)c2cc(Cl)cs2)c2cc(F)c(Cl)cc21 (configuration not stated) | – | 14 µM (active) |
| COCC(C)O (configuration not stated) | inactive | – |
| CCCCCCCCCCCCCC[N+](C)(C)C | – | 63.8 µM (active) and 26.6 µM (active) and 23.1 µM (active) |
| CC1=C(/C=C/C(C)=C/C=C/C(C)=C/C(=O)O)C(C)(C)CCC1 | inactive | – |
| O=C(O)Cc1cc(I)c(Oc2cc(I)c(O)c(I)c2)c(I)c1 | – | 33.1 µM (active) |
| COc1ccc([N+](=O)[O-])cc1N | inactive | – |
| NC(=O)N(O)[C@@H]1C=C[C@H](Oc2cccc(Oc3ccc(F)cc3)c2)C1 | – | 74.5 µM (active) |
| OC1CCC(C2CCCCC2)CC1 (configuration not stated) | inactive | – |
| CC(C)(C)CC(C)(C)c1ccc(O)c(-n2nc3ccccc3n2)c1 | inactive | – |
| CC(C)(C)c1ccc(O)c(C(C)(C)C)c1 | inactive | 72.4 µM (active) |
| c1ccc2c(c1)Cc1ccccc1-2 | inactive | – |

| Compound | outcome | AC50 |
| --- | --- | --- |
| COC(=O)CCCCC(=O)OC | inactive | – |
| CCCCCCCCC(=O)O | inactive | – |
| Cc1ccc(S(=O)(=O)O)c(C)c1 | inactive | – |
| c1ccc2cc3c(ccc4ccccc43)cc2c1 | inactive | – |
| O=c1c(-c2ccc(O)cc2)coc2cc(O)ccc12 | inactive | – |
| Nc1cccc2c(N)cccc12 | inactive | – |
| CCCOC(=O)c1ccc(O)cc1 | inactive | – |
| CC(O)C(=O)O (configuration not stated) | inactive | – |
| CC[C@H](c1ccc(O)cc1)[C@@H](CC)c1ccc(O)cc1 | inactive | 60.1 µM (active) |
| CCC(C)(C)C1CCC(O)CC1 (configuration not stated) | inactive | – |
| CCc1ccc(CCOc2ccc(CC3SC(=O)NC3=O)cc2)nc1 (configuration not stated) | inactive | – |
| OCCC(F)(F)C(F)(F)C(F)(F)C(F)(F)C(F)(F)C(F)(F)C(F)(F)C(F)(F)F | inactive | – |
| O=[N+]([O-])c1ccc(O)cc1 | inactive | – |
| CCCCC(CC)COC(=O)CCCCC(=O)OCC(CC)CCCC (configuration not stated) | inactive | – |
| Cc1cc(CCN2CCN(c3nsc4ccccc34)CC2)cc2c1NC(=O)CC2(C)C | – | 82.8 µM (active) |
